Laboratory results taken from PubChem BioAssay (Tox21).
Results filed as inconclusive are left out. Active and inactive are the calls of the source. Unless noted, calls follow the shape of the dose curve; as a rule, active = well fitted curve in the direction sought with a large enough effect in the repeat runs; inconclusive = weak or mixed curves; inactive = no such curve, though single readings can be large; an effect the other way counts as inactive or inconclusive.

Columns and labels:
[1] = qHTS assay to identify small molecule agonists of the estrogen receptor alpha (ER-alpha) signaling pathway in the presence of an antagonist - cell viability counter screen (AID 1259386);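 also: series mostly up to about 92 µM; cells exposed to compounds for 22 h at 37 °C before the viability read; nearly all actives have a fitted effect of over 30% in size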
Method in brief: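 Viability counter screen using VM7Luc4E2 (full-length ER-alpha, four ERE-luciferase). The cells were treated with compounds alongside ICI-182,780 10.0nM for 22hr, and live-cell protease fluorescence was quantified with CellTiter-Fluor.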

[2] = qHTS assay to identify small molecule antagonists of the progesterone receptor (PR) signaling pathway - cell viability counter screen (AID 1346798); also: series mostly up to about 92 µM; nearly all actives have a fitted effect of over 50% in size
Method in brief: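 PR-UAS-bla HEK293T cells in medium with 2% charcoal-stripped FBS were treated with compounds plus R5020 for 16 hr at 37C. Cell viability was then read by CellTiter-Glo luminescence after 30 min at room temperature in the same wells.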

[3] = qHTS assay to identify small molecule agonists of the progesterone receptor (PR) signaling pathway - cell viability counter screen (AID 1346799; calls by dose curve; also: nearly all actives have a fitted effect of over 45% in size)
Method in brief: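 PR-UAS-bla HEK293T cells, 3,000 per well in medium with 2% charcoal-stripped FBS, were preincubated 6 hr at 37C, then exposed to compounds for 16 hr; viability was read as CellTiter-Glo luminescence after 30 min at room temperature.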

[4] = qHTS assay to identify small molecule antagonists of the TGF-beta/Smad signaling pathway - cell viability counter screen (AID 1346824); also: nearly all actives have a fitted effect of over 50% in size
Method in brief: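 SBE-bla HEK 293T cells were plated overnight at 37 C, then given compounds in DMSO plus TGF-beta1 (added as 0.25 ng/mL solution) for 5 hr. After the bla read, CellTiter-Glo was added to the same wells and luminescence read after 30 min at room temperature.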

[5] = qHTS assay to identify small molecule agonists of the TGF-beta/Smad signaling pathway - cell viability counter screen (AID 1346829); also: top concentration of the series differs between compounds; nearly all actives have a fitted effect of over 45% in size
Method in brief: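 SBE-bla HEK 293T cells plated overnight, compound exposure 5 hr at 37 C. Viability read in the same wells by CellTiter-Glo luminescence after 30 min at room temperature, following the beta-lactamase read.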

[6] = qHTS assay to identify small molecule agonists of the TGF-beta/Smad signaling pathway (AID 1346859; active = well fitted activation curve with a large enough effect in the signal ratio in the repeat runs, not every such curve was filed as active; the % refers to the signal ratio; also: series mostly up to about 77 µM)
Method in brief: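 HEK 293T cells stably carrying a beta-lactamase reporter driven by the Smad binding element were seeded overnight, exposed to DMSO-dissolved compounds for 5 hr at 37 C, 5% CO2, then loaded with FRET substrate for 2 hr at room temperature.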

[7] = target: Thyrotropin-releasing hormone receptor (Homo sapiens) (UniProt P34981); assay: qHTS assay to identify small molecule antagonists of the thyrotropin-releasing hormone receptor (TRHR) signaling pathway (AID 1346877; active = well fitted inhibition curve with a large enough effect in the repeat runs, not every such curve was filed as active; also: series mostly up to about 51 µM)
Thyrotropin-releasing hormone receptor (Homo sapiens), sequence (P34981 whole entry, looked up): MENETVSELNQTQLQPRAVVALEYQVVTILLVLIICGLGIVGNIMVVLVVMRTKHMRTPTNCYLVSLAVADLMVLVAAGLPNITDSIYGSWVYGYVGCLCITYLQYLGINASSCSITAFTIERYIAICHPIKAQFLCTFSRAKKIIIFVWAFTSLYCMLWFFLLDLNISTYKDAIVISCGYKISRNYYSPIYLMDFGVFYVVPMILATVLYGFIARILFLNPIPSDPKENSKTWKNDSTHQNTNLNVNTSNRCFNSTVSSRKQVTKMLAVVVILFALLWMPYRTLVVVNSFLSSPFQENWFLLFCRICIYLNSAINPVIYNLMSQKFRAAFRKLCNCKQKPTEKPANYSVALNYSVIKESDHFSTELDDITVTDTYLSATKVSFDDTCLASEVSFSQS
Method in brief: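 Following an 18 h incubation at 37 °C and a 2 h calcium dye load, TRHR-HEK293 cells were exposed to compound (5 min, room temperature) and challenged with TRH, 1 nM final.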

[8] = target: Thyrotropin-releasing hormone receptor (Homo sapiens) (UniProt P34981); assay: qHTS assay to identify small molecule agonists of the thyrotropin-releasing hormone receptor (TRHR) signaling pathway (AID 1346891; calls by dose curve; also: series mostly up to about 58 µM)
Method in brief: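 TRHR-expressing HEK293 cells were plated 18 h at 37 °C/5% CO2, loaded with calcium dye 2 h at 37 °C, then given compound in DMSO; fluorescence was read kinetically for 3 min at 1 s intervals.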

[9] = Caspase-3/7 induction in HepG2 cells by small molecules, qHTS assay (AID 1346978); also: nearly all actives have a fitted effect of over 15% in size
Method in brief: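 Wild-type HepG2 cells (2,000/well) were settled 5 h at 37 C, 5% CO2, then exposed to compounds in DMSO for 17 h. Caspase-3/7 activity was read by luminescence 30 min after adding Caspase-Glo 3/7 reagent at room temperature.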

[10] = Caspase-3/7 induction in CHO-K1 cells by small molecules, qHTS cell viability counter screen (AID 1346979); also: nearly all actives have a fitted effect of over 35% in size
Method in brief: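 Wild-type CHO-K1 cells were seeded at 1,500 per well, rested 5hr at 37 C, then exposed to compounds in DMSO. After 16hr, CellTiter-Fluor reagent was added and fluorescence read 1hr later as the viability measure.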

[11] = Caspase-3/7 induction in CHO-K1 cells by small molecules, qHTS assay (AID 1346980); also: nearly all actives have a fitted effect of over 15% in size
Method in brief: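 Wild-type cells were seeded at 1,500 per well and settled 5 hr at 37 C, 5% CO2, then exposed to DMSO-dissolved compounds for 17 hr. Caspase-Glo 3/7 reagent was added, and luminescence was read after 30min at room temperature.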

[12] = Caspase-3/7 induction in HepG2 cells by small molecules, qHTS cell viability counter screen (AID 1346981); also: series mostly up to about 92 µM; nearly all actives have a fitted effect of over 30% in size
Method in brief: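 Viability determined by CellTiter-Fluor fluorescence in HepG2 wells also used for the luminescent Caspase-Glo 3/7 read. Compounds were present for 16 hr at 37 C, 5% CO2 before reagent addition.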

[13] = target: Nuclear receptor subfamily 1 group I member 2 (Homo sapiens) (UniProt O75469); assay: Human pregnane X receptor (PXR) small molecule agonists, qHTS assay (AID 1346982); also: nearly all actives have a fitted effect of over 35% in size; also: potency is read from the fitted curve at half-maximal effect
Nuclear receptor subfamily 1 group I member 2 (Homo sapiens), sequence (O75469 whole entry, looked up): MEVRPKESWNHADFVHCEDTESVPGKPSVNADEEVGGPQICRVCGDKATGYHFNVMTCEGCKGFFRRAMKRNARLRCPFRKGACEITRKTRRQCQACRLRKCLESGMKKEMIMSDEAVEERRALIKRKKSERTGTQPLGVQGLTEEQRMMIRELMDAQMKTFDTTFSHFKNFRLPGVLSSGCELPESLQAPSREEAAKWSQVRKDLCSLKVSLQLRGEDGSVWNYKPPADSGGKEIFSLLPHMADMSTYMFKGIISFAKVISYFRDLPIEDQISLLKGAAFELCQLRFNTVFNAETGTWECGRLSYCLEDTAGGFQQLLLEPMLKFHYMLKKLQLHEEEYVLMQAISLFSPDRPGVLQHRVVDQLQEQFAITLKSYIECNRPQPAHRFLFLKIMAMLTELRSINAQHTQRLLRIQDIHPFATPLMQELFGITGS
Method in brief: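 Compound-induced hPXR transactivation of a CYP3A4 luciferase reporter was scored in HepG2 PXR-Luc cells over 24 hr at 37 C, 5% CO2, by luminescence.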

[14] = target: Progesterone receptor (Homo sapiens) (UniProt P06401); assay: qHTS assay to identify small molecule agonists of the progesterone receptor (PR) signaling pathway (AID 1346784; calls by dose curve; also: nearly all actives have a fitted effect of over 30% in size)
Progesterone receptor (Homo sapiens), sequence (P06401 whole entry, looked up): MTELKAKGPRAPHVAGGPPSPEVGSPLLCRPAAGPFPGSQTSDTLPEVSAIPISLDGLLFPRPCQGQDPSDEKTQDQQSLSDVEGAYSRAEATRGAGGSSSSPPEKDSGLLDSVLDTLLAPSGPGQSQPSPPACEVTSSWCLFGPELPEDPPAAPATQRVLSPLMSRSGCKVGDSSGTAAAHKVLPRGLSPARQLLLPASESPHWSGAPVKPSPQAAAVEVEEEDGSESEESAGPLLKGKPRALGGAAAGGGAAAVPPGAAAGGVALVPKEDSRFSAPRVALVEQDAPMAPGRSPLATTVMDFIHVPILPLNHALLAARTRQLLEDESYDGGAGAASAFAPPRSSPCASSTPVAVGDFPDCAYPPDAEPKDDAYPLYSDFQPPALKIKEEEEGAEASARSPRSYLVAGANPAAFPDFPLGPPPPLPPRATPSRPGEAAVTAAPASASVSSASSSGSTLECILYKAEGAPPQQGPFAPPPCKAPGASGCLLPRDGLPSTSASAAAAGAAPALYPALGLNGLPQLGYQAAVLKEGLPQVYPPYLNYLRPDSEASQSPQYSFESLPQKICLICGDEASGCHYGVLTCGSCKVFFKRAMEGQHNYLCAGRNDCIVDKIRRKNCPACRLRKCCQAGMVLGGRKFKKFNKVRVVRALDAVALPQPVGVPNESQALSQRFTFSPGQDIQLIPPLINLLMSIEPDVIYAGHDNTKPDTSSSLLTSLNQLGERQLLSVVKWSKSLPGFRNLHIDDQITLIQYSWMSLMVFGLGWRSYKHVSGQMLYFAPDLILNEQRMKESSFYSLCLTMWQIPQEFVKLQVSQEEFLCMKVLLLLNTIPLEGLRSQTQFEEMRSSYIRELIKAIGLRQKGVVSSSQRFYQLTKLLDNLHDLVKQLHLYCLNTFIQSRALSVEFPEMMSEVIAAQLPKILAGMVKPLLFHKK
Method in brief: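 PR-UAS-bla HEK 293T cells carrying a UAS-driven beta-lactamase reporter were seeded in medium with 2% charcoal-stripped FBS, preincubated 6 hr at 37C, then exposed to compounds in DMSO for 16 hr; agonism was read by LiveBLAzer B/G FRET fluorescence.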

[15] = target: Progesterone receptor (Homo sapiens) (UniProt P06401); assay: qHTS assay to identify small molecule antagonists of the progesterone receptor (PR) signaling pathway (AID 1346795; active = well fitted inhibition curve with a large enough effect in the signal ratio in the repeat runs, not every such curve was filed as active; the % refers to the signal ratio)
Method in brief: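 PR-UAS-bla HEK293T cells carrying a UAS-driven beta-lactamase reporter were plated in medium with 2% charcoal-stripped FBS and rested 6 hr at 37C. Compounds were added with 1 nM R5020 (final) for 16 hr, then FRET substrate loaded 2 hr at room temperature.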

[16] = Human pregnane X receptor (PXR) small molecule agonists, qHTS cell viability counter screen (AID 1346977); also: nearly all actives have a fitted effect of over 50% in size
Method in brief: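 PXR-Luc HepG2 cells in medium with 5% charcoal-stripped FBS were pre-incubated 5hr, then exposed to compounds for 24hr at 37C. Viability was read in the same wells by CellTiter-Fluor fluorescence, reagent added after 23hr with a 1hr incubation.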

[17] = target: Acetylcholinesterase (Homo sapiens) (UniProt P22303); assay: Acetylcholinesterase (AChE) small molecule antagonists: colormetric cell-based qHTS assay (AID 1347395; calls by dose curve; also: nearly all actives have a fitted effect of over 30% in size; also: potency is read from the fitted curve at half-maximal effect)
Acetylcholinesterase (Homo sapiens), sequence (P22303 whole entry, looked up): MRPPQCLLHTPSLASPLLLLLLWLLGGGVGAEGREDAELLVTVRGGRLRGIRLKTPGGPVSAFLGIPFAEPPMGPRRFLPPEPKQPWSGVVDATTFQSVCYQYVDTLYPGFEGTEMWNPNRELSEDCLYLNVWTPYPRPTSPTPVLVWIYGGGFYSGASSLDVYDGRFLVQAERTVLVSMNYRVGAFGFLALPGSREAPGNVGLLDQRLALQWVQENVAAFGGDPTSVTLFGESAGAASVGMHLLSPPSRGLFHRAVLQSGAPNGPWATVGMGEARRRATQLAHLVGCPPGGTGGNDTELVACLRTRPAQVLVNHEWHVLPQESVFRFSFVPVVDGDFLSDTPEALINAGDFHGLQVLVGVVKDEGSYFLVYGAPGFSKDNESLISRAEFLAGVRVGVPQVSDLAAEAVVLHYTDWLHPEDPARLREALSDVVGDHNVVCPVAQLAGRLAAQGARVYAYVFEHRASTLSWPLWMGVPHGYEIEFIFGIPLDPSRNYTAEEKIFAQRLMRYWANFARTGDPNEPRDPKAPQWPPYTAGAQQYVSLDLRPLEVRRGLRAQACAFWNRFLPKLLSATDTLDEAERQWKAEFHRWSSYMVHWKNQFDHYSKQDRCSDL
Method in brief: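 SH-SY5Y cells, plated overnight at 37 C, were exposed to compounds for 30 min at 37 C and 5% CO2. Acetylthiocholine plus DTNB was then added, and thiocholine from endogenous AChE was quantified colorimetrically after 90 min at 37 C.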

[18] = target: Nuclear receptor subfamily 1 group I member 2 (Rattus norvegicus) (UniProt Q9R1A7); assay: Rat pregnane X receptor (rPXR) activation by small molecules, qHTS assay (AID 1346983); settings: rPXR luciferase reporter cells, One-Glo luminescence, 24 h; active compounds read high; also: nearly all actives have a fitted effect of over 20% in size
Nuclear receptor subfamily 1 group I member 2 (Rattus norvegicus), sequence (Q9R1A7 whole entry, looked up): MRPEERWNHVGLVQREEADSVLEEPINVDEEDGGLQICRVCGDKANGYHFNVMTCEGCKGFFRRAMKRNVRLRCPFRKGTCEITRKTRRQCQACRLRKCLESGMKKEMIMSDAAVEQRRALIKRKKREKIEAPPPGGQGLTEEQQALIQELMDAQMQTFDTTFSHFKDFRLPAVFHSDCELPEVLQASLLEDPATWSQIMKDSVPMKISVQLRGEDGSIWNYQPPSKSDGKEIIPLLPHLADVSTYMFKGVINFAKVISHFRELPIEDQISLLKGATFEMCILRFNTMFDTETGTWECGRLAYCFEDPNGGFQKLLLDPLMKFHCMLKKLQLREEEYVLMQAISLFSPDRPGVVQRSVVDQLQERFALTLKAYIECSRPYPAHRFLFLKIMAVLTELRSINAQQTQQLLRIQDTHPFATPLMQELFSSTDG
Method in brief: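 Cell-based rPXR luciferase reporter assay, 2,000 cells per well, rested 5hr at 37 C before compound addition in DMSO, then 24 hr at 37 C. One-Glo reagent was added and luminescence read after 30 min at room temperature.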

[19] = target: Nuclear receptor subfamily 1 group I member 2 (Homo sapiens) (UniProt O75469); assay: CYP3A4 induction through human pregnane X receptor (PXR) by small molecules, qHTS assay (AID 1346984); also: nearly all actives have a fitted effect of over 40% in size
Method in brief: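 Readings come from a luciferase reporter: DPX-2 cells, which are HepG2 cotransfected with PXR and a CYP3A4-promoter construct, were exposed to test compounds for 24 h at 37C before One-Glo detection.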

[20] = target: Nuclear receptor subfamily 1 group I member 2 (Homo sapiens) (UniProt O75469); assay: Human pregnane X receptor (PXR) activation by small molecules, qHTS assay (AID 1346985); also: nearly all actives have a fitted effect of over 40% in size
Method in brief: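 DPX-2 cells (HepG2 co-transfected with a PXR response element and a CYP3A4-promoter luciferase construct) were seeded at 2,000 per well, rested 5 hr at 37C, then exposed to DMSO-dissolved compounds for 24 hr. Activation was read as luciferase luminescence.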
% is scaled to controls: 0 for no effect and ±100 for the full control effect.

[P]#[In]
inactive: Potency [1] | Potency [2] | Potency [3] | outcome [4] | Potency [5] | outcome [6] | Potency [7] | outcome [8] | outcome [9] | Potency [10] | outcome [11] | Potency [12] | Potency [13]

BrCC1CO1 (stereo not given)
inactive: Potency [14] | Potency [15] | Potency [2] | outcome [4] | Potency [5] | outcome [6] | Potency [7] | outcome [8] | Potency [16] | outcome [9] | outcome [11] | Potency [12] | Potency [13] | Potency [17]

CS(=O)(=O)c1ccc(C(=O)C2C(=O)CCCC2=O)c(Cl)c1COCC(F)(F)F
active: Potency [17] 28.3 µM
inactive: Potency [14] | Potency [15] | Potency [2] | Potency [3] | outcome [4] | Potency [5] | Potency [7] | outcome [8] | Potency [16] | outcome [9] | Potency [10] | outcome [11] | Potency [12] | Potency [13]

O=C(NC(=O)c1c(F)cccc1F)Nc1cc(Cl)c(F)c(Cl)c1F
inactive: Potency [14] | Potency [15] | Potency [2] | Potency [3] | Potency [5] | outcome [6] | Potency [7] | outcome [8] | Potency [16] | outcome [9] | Potency [10] | outcome [11] | Potency [12] | Potency [13] | Potency [17]

CCOC(=O)Nc1cccc(OC(=O)Nc2ccccc2)c1
active: Potency [13] 30.6 µM
inactive: Potency [14] | Potency [15] | Potency [2] | outcome [4] | outcome [6] | Potency [7] | outcome [8] | Potency [16] | Potency [10] | outcome [11] | Potency [12] | Potency [17]

CCc1cc(OC)c(C[C@H](C)N)cc1OC
inactive: Potency [14] | outcome [4] | Potency [5] | outcome [6] | Potency [7] | outcome [8] | Potency [10] | outcome [11] | Potency [12] | Potency [13]

Cc1ccc(S(=O)(=O)N[C@@H](CCCCN)C(=O)CCl)cc1
inactive: Potency [14] | Potency [15] | Potency [2] | outcome [4] | Potency [5] | outcome [6] | Potency [7] | outcome [8] | Potency [16] | outcome [9] | outcome [11] | Potency [12] | Potency [13] | max activation [18] -2.32% | Potency [19] | Potency [20] | Potency [17]

CC(Cc1ccccc1)NCCn1cnc2c1c(=O)n(C)c(=O)n2C (stereo not given)
inactive: Potency [15] | Potency [2] | Potency [3] | outcome [4] | Potency [5] | outcome [6] | Potency [7] | outcome [8] | Potency [16] | outcome [9] | outcome [11] | Potency [12] | Potency [13] | Potency [17]

CC(C)NCC(O)c1ccc([N+](=O)[O-])cc1 (stereo not given)
inactive: Potency [14] | Potency [15] | Potency [3] | outcome [4] | Potency [5] | outcome [6] | Potency [7] | outcome [8] | outcome [9] | Potency [10] | outcome [11] | Potency [12] | Potency [13] | Potency [17]
